# Measurements from PubChem BioAssay (NCI).
# About 83,000 compounds went through this panel and 20% of them were active in at least one assay; those are over-represented in the sample as a whole.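 Cells were grown in 96-well plates and exposed to the test compound at a single concentration for 48 hours; results are reported as percent growth, with values below 10 considered active.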 A number with no mark means an inactive call. Activity calls are given as the source filed them.
# System: SW-620 colon
# Test: NCI-60 one-dose screen, 48 h (100 = growth as untreated, 0 = no growth, -100 = all killed)
# Conditions: 10 µM
# Procedure: Growth inhibition of the SW-620 human tumor cell line is measured as a screen for anti-cancer activity. Cells are grown in 96 well plates and exposed to the test compound for 48 hours. Compounds are tested at a single concentration, which is 10^-5 M for most compounds. The reported endpoint is percent growth (GI% or GIPRCNT), where numbers from 0 - 100% represent growth inhibition, and numbers from -100% - 0 represent cell death. For example, a value of 40 represents 60% growth inhibition. A value of 0 means no net growth occurred over the course of the experiment. A value of -40 indicates 40% of cells at the beginning of the experiment died by the end of the experiment. A value of -100 means all cells are dead at the end of the experiment.
# NCI-60 Human Tumor Cell Lines Screen was performed using the standard one-dose NCI protocol, which is described in more detail at https://dtp.cancer.gov/discovery_development/nci-60/default.htm.
# Compounds with GIPRCNT values below 10 were considered active. Activity score was based on GIPRCNT using the following formula: […]
# Score is 0 for GIPRCNT values of 100 or above, 50 for GIPRCNT values of 0, and 100 for GIPRCNT values of -100.
row,Structure (SMILES),growth
1,O=C(O)C(O)c1ccccc1 (stereo not given),107%
2,NC(C(=O)O)c1ccc([N+](=O)[O-])cc1 (stereo not given),109%
3,CC(=O)Nc1cccc(Cl)c1C,101%
4,CN(C)c1ccc(CNC(C(=O)c2ccccc2)c2ccccc2)cc1 (stereo not given),101%
5,CC1=CC(=O)c2ccccc2C1=O,106%
6,CCOC(=O)c1[nH]c(C)c(C(=O)O)c1C,107%
7,CC1(C)S(=O)(=O)OCCOS1(=O)=O,101%
8,CCCOC(=O)C(O)c1ccccc1 (stereo not given),102%
9,NCCC(=O)c1ccc(Cl)cc1,102%
10,COc1cc2c(cc1OC)[C@H](C(=O)O)[C@@H](c1ccc(OC(C)C)c(OC)c1)N(C)C2=O,109%
11,N#CCc1ccc([N+](=O)[O-])cc1,94.5%
12,O=C(O)/C=C/C(=O)NCc1ccccc1,109%
13,Clc1ccc(-c2n[nH]c3c2Cc2ccccc2-3)cc1Cl,111%
14,COc1cc(C(=O)NC(=S)Nc2ccc3ccccc3c2)cc(OC)c1OC,74%
15,CC(CN1CCCCC1)NC(=O)c1scnc1-c1ccccc1 (stereo not given),106%
16,C[C@]12CC[C@@H]3c4ccc(OCC(=O)O)cc4CC[C@H]3[C@@H]1CCC2=O,102%
17,CCCCOC(=O)c1ccc(C(C)C)cc1,111%
18,CC(=O)OC(C(=O)O)c1ccccc1 (stereo not given),101%
19,O=C(O)CCC(=O)OC(C1CO1)C(OC(=O)CCC(=O)O)C1CO1 (stereo not given),106%
20,CCOc1ccc(I)cc1,105%

row,Structure (SMILES),growth
1,CCOc1ccc2[nH]c(=S)sc2c1,102%
2,COc1cc2nc3cc([N+](=O)[O-])ccc3c(Cl)c2cc1OC,104%
3,Nc1ccc(N=Nc2ccc(O)cc2)c(N)n1,104%
4,CC1(C)N=C(N)N=C(N)N1c1ccc(Cl)cc1,34.3%
5,NC(C(=O)O)C(O)c1ccco1 (stereo not given),102%
6,N#CSc1cc(S(N)(=O)=O)ccc1N,107%
7,N#C/C(=C\c1cc(O)c(O)c(O)c1)C(N)=O,116%
8,Cc1ccccc1C1N=C2Oc3ccccc3C=C2C(=O)N1 (stereo not given),40%
9,COc1ccc2c(NCCCCCCCCNc3c4ccccc4nc4cc(OC)ccc34)c3ccccc3nc2c1,-100% (active)
10,Nc1ccc(N=Nc2ccc(S(=O)(=O)O)cc2)c2ccccc12,88.7%
11,O=C(NCCNC(=O)c1ccc(Cl)cc1Cl)c1ccc(Cl)cc1Cl,113%
12,O=C1C[C@H](c2ccccc2)[C@H](c2ccccc2)C1,109%
13,CCCCCCCCCCC1CO1 (stereo not given),106%
14,O=C1Cc2cc(O)ccc2O1,113%
15,CC1(C)/C(=C\CO)C2CCC1C2 (stereo not given),106%
16,O=C1Cc2ccccc2C(=O)O1,105%
17,O=C(Nc1ccccc1C(=O)NCC1CC1)c1cccs1,109%
18,COC(=O)Nc1nc2ccc(C(=O)c3ccc(F)cc3)cc2[nH]1,24.8%
19,C[N+](C)=c1ccc2nc3c(cc(Nc4ccccc4)c4ccccc43)oc-2c1,56%
20,O=c1[nH][nH]c(=O)c2cc([N+](=O)[O-])ccc12,101%
